From PubChem BioAssay (Tox21) come the findings set out here.

Each structure is given as a SMILES string. Inconclusive results are not listed. Entries that show only a call come without a potency. A number with no mark means an inactive call. Activity calls are given as the source filed them. Unless noted, calls come from the whole dose curve.

Sequence of Peroxisome proliferator-activated receptor gamma (Homo sapiens) (P37231 whole entry, looked up): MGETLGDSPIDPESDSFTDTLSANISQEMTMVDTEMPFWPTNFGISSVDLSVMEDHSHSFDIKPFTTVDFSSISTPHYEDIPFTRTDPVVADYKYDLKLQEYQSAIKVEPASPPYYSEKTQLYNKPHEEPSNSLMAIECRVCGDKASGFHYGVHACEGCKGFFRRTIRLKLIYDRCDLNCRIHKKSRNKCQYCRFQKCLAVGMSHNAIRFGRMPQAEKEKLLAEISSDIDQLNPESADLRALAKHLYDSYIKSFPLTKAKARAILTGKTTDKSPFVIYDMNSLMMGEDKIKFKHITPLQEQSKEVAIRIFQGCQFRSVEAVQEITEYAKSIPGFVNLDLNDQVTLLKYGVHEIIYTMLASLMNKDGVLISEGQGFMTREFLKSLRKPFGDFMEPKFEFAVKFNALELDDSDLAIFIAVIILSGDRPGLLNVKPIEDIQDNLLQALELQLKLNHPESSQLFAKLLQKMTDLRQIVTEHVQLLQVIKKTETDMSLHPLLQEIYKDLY

The target in one assay is Peroxisome proliferator-activated receptor gamma (Homo sapiens) (UniProt P37231). Put plainly: qHTS assay to identify small molecule agonists of the peroxisome proliferator-activated receptor gamma (PPARg) signaling pathway (AID 743094; active = well fitted activation curve with a large enough effect in the signal ratio in the repeat runs, not every such curve was filed as active; the % refers to the signal ratio). As to conditions: HEK293H PPARg-UAS-bla, beta-lactamase FRET ratio, 17 h; series mostly up to 57 µM. The method, boiled down:
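Agonist activity was taken from a beta-lactamase reporter (FRET substrate, 1 h at room temperature) in HEK293H cells carrying a PPARg UAS-bla construct. Compounds in DMSO were incubated 17 h at 37C after a 5 h cell pre-incubation.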
(In general: qHTS replaces the single test concentration by a dilution series.)
Take `CN[C@@H]1[C@@H](O)[C@@H](O[C@@H]2[C@H](O)[C@H](O[C@H]3OC(CN)=CC[C@H]3N)[C@@H](N)C[C@H]2N)OCC1(C)O` (some centres undefined): the result was inactive.

As for `OCCCCCCCl`, the result was inactive.

Consider `COc1cccc2sc(N)nc12`, for which the result was inactive.

For `C=C(C)[C@@H]1CC[C@@H](C)C[C@@H]1O`, the result was inactive.

With `CCNC(=O)NCCCOc1cccc(CN2CCCCC2)c1`, the result was inactive.

With `Cc1ncc([N+](=O)[O-])n1CC(O)CCl` (centres undefined), the result was inactive.

As to `O=C(c1ccc2c(c1)C(=O)OC2=O)c1ccc2c(c1)C(=O)OC2=O`, the outcome was inactive.

With `CCS(=O)(=O)CCn1c([N+](=O)[O-])cnc1C`, the result was inactive.

With `NC(=O)NNC(N)=O`, the result was inactive.

The target is the same in a further assay. Put plainly: qHTS assay to identify small molecule antagonists of the peroxisome proliferator-activated receptor gamma (PPARg) signaling pathway (AID 743191). Note: nearly all actives have a fitted effect of over 30% in size. The note with it: HEK293H PPARg-UAS-bla, beta-lactamase ratio, antagonist, 17 h; series mostly up to 62.6 µM. The method, boiled down: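 GeneBLAzer PPARg UAS-bla HEK293H cells, 5 h post-plating, exposed to compounds 17 h at 37C. LiveBLAzer B/G FRET substrate added for 1 h at room temperature; beta-lactamase reporter read by fluorescence intensity.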
For the compound `C=C[C@@H](C)CCC=C(C)C`, the Potency result was “inactive”.

As to `CCC(=O)c1ccc(O)cc1`, the Potency entry was “inactive”.

For `CCc1nccnc1C`, the Potency entry was “inactive”.

On to `CCCCOC(=O)C(=O)OCCCC`, for which the Potency result was “inactive”.

Consider `CC(C)COC(=O)CCCCC(=O)OCC(C)C`, for which the Potency result was “inactive”.

In the case of `O=CN1CCOCC1`, the Potency result is “inactive”.

As to `C[C@H](CCC(=O)NCC(=O)O)[C@H]1CC[C@H]2[C@@H]3[C@H](O)C[C@@H]4C[C@H](O)CC[C@]4(C)[C@H]3C[C@H](O)[C@]12C`, the Potency result was “inactive”.

Turning to `O=C1NC2NC(=O)NC2N1` (centres undefined), the Potency result was “inactive”.

With `CCOC(=O)CCc1ccccc1`, the Potency result is “inactive”.

Take `Cc1ccccc1OCC1CO1` (centres undefined): the Potency entry is “inactive”.

As for `O=c1[nH]c(=O)c2[nH]c(=O)[nH]c2[nH]1`, the ratio activity, negative = inhibition was -6.65% [at 13.2 µM].

As to `Cc1cccc(Nc2ccncc2S(=O)(=O)NC(=O)NC(C)C)c1`, the Potency entry is “inactive”.

For `CC1=CC[C@H](CC=O)C1(C)C`, the Potency entry was “inactive”.

As to `OC(CCN1CCCCC1)(c1ccccc1)c1ccccc1`, the Potency entry was “inactive”.

`NS(=O)(=O)c1cc2c(cc1Cl)NC(CC1CCCC1)NS2(=O)=O` (centres undefined): the Potency entry is “inactive”.

As to `CN(C)CCCNCCC#N`, the Potency result was “inactive”.

Consider `CCC(O)C(C)(C)C` (centres undefined), for which the Potency entry was “inactive”.

Regarding `C=CCOC(=O)c1ccc(C(=O)OCC=C)c(C(=O)OCC=C)c1`, the Potency result is “inactive”.

For `CC(Cl)COP(=O)(OCC(C)Cl)OCC(C)Cl` (centres undefined), the Potency entry is “inactive”.

For `COCCOCCOCCOC`, the Potency result is “inactive”.

With `CCCCC/C=C/CC(=O)OC`, the Potency result is “inactive”.

On to `NC(=O)NC(=O)Cc1ccccc1`, for which the Potency result is “inactive”.

Take `CCOC(=O)CC(CC(=O)OCC)(OC(C)=O)C(=O)OCC`: the Potency entry was “inactive”.

Turning to `CCC1COC(=O)O1` (centres undefined), the Potency entry is “inactive”.

On to `COCC(=O)Nc1c(I)c(C(=O)NCC(O)CO)c(I)c(C(=O)N(C)CC(O)CO)c1I` (centres undefined), for which the Potency entry was “inactive”.

With `Cc1ccccc1C`, the Potency entry is “inactive”.

System in the next assay: not listed separately
The assay can be described thus: qHTS assay to identify small molecule antagonists of the peroxisome proliferator-activated receptor gamma (PPARg) signaling pathway - cell viability counter screen (AID 743194; active = well fitted cell-killing curve with a large enough effect in the repeat runs; note: nearly all actives have a fitted effect of over 55% in size). The note with it: PPARg-bla HEK293H viability, CellTiter-Glo luminescence, 17 h, co-treated with 50 nM rosiglitazone; series mostly up to 62.6 µM. Put shortly:
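Cytotoxicity counter screen in PPARg-bla HEK293H cells, same wells as reporter assay. Compounds plus 50 nM rosiglitazone (final) for 17 h at 37 C, then viability read by CellTiter-Glo luminescence.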
Regarding `CCC(=O)c1ccc(O)cc1`, the outcome was inactive.

Take `CC(C)COC(=O)CCCCC(=O)OCC(C)C`: the result was inactive.

Turning to `Cc1cc(O)c2c(c1)C(=O)c1cccc(O)c1C2=O`, the outcome was inactive.

As to `C[C@H](CCC(=O)NCC(=O)O)[C@H]1CC[C@H]2[C@@H]3[C@H](O)C[C@@H]4C[C@H](O)CC[C@]4(C)[C@H]3C[C@H](O)[C@]12C`, the outcome was inactive.

Consider `O=C1NC2NC(=O)NC2N1` (centres undefined), for which the result was inactive.

As for `CCOC(=O)CCc1ccccc1`, the outcome was inactive.

For `Cc1ccccc1OCC1CO1` (centres undefined), the outcome was inactive.

In the case of `O=c1[nH]c(=O)c2[nH]c(=O)[nH]c2[nH]1`, the activity change, negative = cytotoxicity was -35.1% [at 13.2 µM].

For `Cc1cccc(Nc2ccncc2S(=O)(=O)NC(=O)NC(C)C)c1`, the outcome was inactive.

Turning to `CC1=CC[C@H](CC=O)C1(C)C`, the outcome was inactive.

Regarding `OC(CCN1CCCCC1)(c1ccccc1)c1ccccc1`, the outcome was inactive.

Consider `NS(=O)(=O)c1cc2c(cc1Cl)NC(CC1CCCC1)NS2(=O)=O` (centres undefined), for which the outcome was inactive.

Regarding `CN(C)CCCNCCC#N`, the outcome was inactive.

With `C=CCOC(=O)c1ccc(C(=O)OCC=C)c(C(=O)OCC=C)c1`, the outcome was inactive.

`Nc1ccc(/C=C/c2ccc(N)cc2S(=O)(=O)O)c(S(=O)(=O)O)c1`: the activity change, negative = cytotoxicity was -0.597% [at 0.55 µM].

Consider `CC(Cl)COP(=O)(OCC(C)Cl)OCC(C)Cl` (centres undefined), for which the result was inactive.

For `COCCOCCOCCOC`, the outcome was inactive.

As for `CCCCC/C=C/CC(=O)OC`, the result was inactive.

Consider `NC(=O)NC(=O)Cc1ccccc1`, for which the outcome was inactive.

On to `COCC(=O)Nc1c(I)c(C(=O)NCC(O)CO)c(I)c(C(=O)N(C)CC(O)CO)c1I` (centres undefined), for which the result was inactive.

System in another assay: not listed separately
The assay can be described thus: qHTS assay for small molecule agonists of the antioxidant response element (ARE) signaling pathway (AID 743202; active = well fitted activation curve with a large enough effect in the signal ratio in the repeat runs, not every such curve was filed as active; the % refers to the signal ratio; note: potency is the fitted concentration of half-maximal effect). The note with it: HepG2 ARE-bla reporter, beta-lactamase FRET, 16 h; series mostly up to 73.3 µM. Put shortly: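 HepG2 ARE-bla cells; 16 h treatment at 37 C; FRET-based beta-lactamase fluorescence read after 2 h substrate incubation at room temperature.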
Regarding `C=C[C@@H](C)CCC=C(C)C`, the Potency result was “inactive”.

On to `CN[C@@H]1[C@@H](O)[C@@H](O[C@@H]2[C@H](O)[C@H](O[C@H]3OC(CN)=CC[C@H]3N)[C@@H](N)C[C@H]2N)OCC1(C)O` (some centres undefined), for which the Potency result is “inactive”.

On to `CCc1nccnc1C`, for which the Potency entry was “inactive”.

In the case of `CCCCOC(=O)C(=O)OCCCC`, the Potency entry is “inactive”.

As to `CC(C)COC(=O)CCCCC(=O)OCC(C)C`, the Potency result is “inactive”.

Take `Cc1cc(O)c2c(c1)C(=O)c1cccc(O)c1C2=O`: the Potency is 10.6 µM (active).

Regarding `O=CN1CCOCC1`, the Potency entry is “inactive”.

In the case of `OCCCCCCCl`, the Potency entry was “inactive”.

As for `O=C1NC2NC(=O)NC2N1` (centres undefined), the Potency result was “inactive”.

In the case of `CCOC(=O)CCc1ccccc1`, the Potency entry was “inactive”.

For the compound `Cc1ccccc1OCC1CO1` (centres undefined), the Potency entry was “inactive”.

Regarding `O=c1[nH]c(=O)c2[nH]c(=O)[nH]c2[nH]1`, the activation was 2.83% [at 8.36 µM].

For `Cc1cccc(Nc2ccncc2S(=O)(=O)NC(=O)NC(C)C)c1`, the Potency entry was “inactive”.

As to `CC1=CC[C@H](CC=O)C1(C)C`, the Potency result was “inactive”.

Consider `OC(CCN1CCCCC1)(c1ccccc1)c1ccccc1`, for which the Potency entry is “inactive”.

Turning to `NS(=O)(=O)c1cc2c(cc1Cl)NC(CC1CCCC1)NS2(=O)=O` (centres undefined), the Potency entry is “inactive”.

With `COc1cccc2sc(N)nc12`, the Potency entry is “inactive”.

For the compound `CN(C)CCCNCCC#N`, the Potency entry is “inactive”.

Turning to `CCC(O)C(C)(C)C` (centres undefined), the Potency entry is “inactive”.

With `C=CCOC(=O)c1ccc(C(=O)OCC=C)c(C(=O)OCC=C)c1`, the Potency entry is “inactive”.

On to `C=C(C)[C@@H]1CC[C@@H](C)C[C@@H]1O`, for which the Potency result was “inactive”.

In the case of `Nc1ccc(/C=C/c2ccc(N)cc2S(=O)(=O)O)c(S(=O)(=O)O)c1`, the activation was -8.26% [at 0.756 µM].

On to `CC(Cl)COP(=O)(OCC(C)Cl)OCC(C)Cl` (centres undefined), for which the Potency entry was “inactive”.

Turning to `CCNC(=O)NCCCOc1cccc(CN2CCCCC2)c1`, the Potency entry was “inactive”.

Take `Cc1ncc([N+](=O)[O-])n1CC(O)CCl` (centres undefined): the Potency result was “inactive”.

For `COCCOCCOCCOC`, the Potency entry was “inactive”.

Consider `CCCCC/C=C/CC(=O)OC`, for which the Potency result is “inactive”.

Turning to `O=C(c1ccc2c(c1)C(=O)OC2=O)c1ccc2c(c1)C(=O)OC2=O`, the Potency result is “inactive”.

Consider `NC(=O)NC(=O)Cc1ccccc1`, for which the Potency entry was “inactive”.

Consider `CCOC(=O)CC(CC(=O)OCC)(OC(C)=O)C(=O)OCC`, for which the Potency result is “inactive”.

Take `CCC1COC(=O)O1` (centres undefined): the Potency entry is “inactive”.

Regarding `COCC(=O)Nc1c(I)c(C(=O)NCC(O)CO)c(I)c(C(=O)N(C)CC(O)CO)c1I` (centres undefined), the Potency result was “inactive”.

For the compound `CCS(=O)(=O)CCn1c([N+](=O)[O-])cnc1C`, the Potency result is “inactive”.

For `Cc1ccccc1C`, the Potency result was “inactive”.
